Reference: PubChem BioAssay
Calls of active or inactive are those of the source. No rule for the calls is given here.

Test: compounds altering viability of human ES cells (AID 493140);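 also: cells exposed to compounds for four days before counting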
Details: human embryonic stem cell survival screen; active compounds read high

SMILES | survival
CN1CCN(C2=Nc3ccccc3Oc3ccc(Cl)cc32)CC1 | 12 (inactive)
CO[C@@]1(NC(=O)CSCC#N)C(=O)N2C(C(=O)O)=C(CSc3nnnn3C)CS[C@@H]21 | 4.83 (inactive)
CN1CCC(=C2c3ccccc3C=Cc3ccccc32)CC1 | 13.7 (inactive)
NC(N)=Nc1nc(CSCC/C(N)=N/S(N)(=O)=O)cs1 | 16.5 (inactive)
COc1cc2nc(N3CCN(C(=O)C4COc5ccccc5O4)CC3)nc(N)c2cc1OC (centres undefined) | 4.33 (inactive)
CC(C)NCC(O)COc1ccc(CCOCC2CC2)cc1 (centres undefined) | 8.33 (inactive)
C[C@]12C[C@H](O)[C@H]3[C@@H](CCC4=CC(=O)CC[C@@]43C)[C@@H]1CC[C@@H]2C(=O)CO | 6.08 (inactive)
Cc1scc2c1N(C(=O)CN1CCN(C)CC1)c1ccccc1NC2=O | 11.3 (inactive)
COc1cc(C(=O)OCCCN2CCCN(CCCOC(=O)c3cc(OC)c(OC)c(OC)c3)CC2)cc(OC)c1OC | 9.25 (inactive)
CC[N+](C)(C)Cc1ccccc1Br | 6.92 (inactive)
Nc1nc2c(ncn2COC(CO)CO)c(=O)[nH]1 | 3.83 (inactive)
C=CC(N)CCC(=O)O (centres undefined) | 14.4 (inactive)
COC(=O)[C@@H]1[C@H]2C[C@H]3c4[nH]c5ccccc5c4CCN3C[C@@H]2CC[C@@H]1O | 8.25 (inactive)
O=C(c1ccc(F)cc1)C1CCN(CCn2c(=O)[nH]c3ccccc3c2=O)CC1 | 12.7 (inactive)
CC(=O)OC(C)C[N+](C)(C)C (centres undefined) | 1.33 (inactive)
CCOC(=O)C1=C[C@]2(CC)CCCN3CCc4c(n1c1ccccc41)[C@@H]32 | 5.33 (inactive)
Nc1ccn([C@H]2CC[C@@H](CO)O2)c(=O)n1 | 9 (inactive)
NC(N)=NC(=O)Cc1c(Cl)cccc1Cl | 7.33 (inactive)
CN1C(C)(C)CCCC1(C)C | 3.5 (inactive)
COc1ccc(C2CNC(=O)C2)cc1OC1CCCC1 (centres undefined) | 3.92 (inactive)
NC(N)=N/N=C/c1c(Cl)cccc1Cl | 17.8 (inactive)
C[C@]12C=CC(=O)C=C1CC[C@H]1[C@@H]3C[C@@H](O)[C@](O)(C(=O)CO)[C@@]3(C)C[C@H](O)[C@@]12F | 13.9 (inactive)
CCOC(=O)C1=C(C)NC(C)=C(C(=O)OC)C1c1cccc(Cl)c1Cl (centres undefined) | 15.7 (inactive)
COC(=O)Nc1nc2ccc(C(=O)c3cccs3)cc2[nH]1 | 1.17 (inactive)
